Calls of active or inactive are those of the source.
Assays:
[1] = tested on: Plasmodium falciparum Sir2 (PF13_0152, Sir2A); test: pfSir2 binders on small-molecule microarrays, primary screen, biochemical, small-molecule microarray, 635 nm fluorescence (AID 1098); details: small-molecule microarray binding, fluorescence 635 nm; higher = more signal;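 also: score merges spot fluorescence intensity with its signal-to-noise ratio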
[2] = small-molecule microarray binders of probe aDKK1, primary screen, biochemical, biotinylated probe, 635/667 nm fluorescence (AID 1099); details: higher = more signal;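 also: score merges 667nm spot fluorescence with signal to noise across triplicate slides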
[3] = small-molecule microarray binders of probe aCHRDL2, primary screen, biochemical, biotinylated probe, 635/667 nm fluorescence (AID 1100); details: higher = more signal
[4] = splicing luciferase reporter signal modulators, primary screen, spliceosome inhibition project, cell-based, HEK293, splice +/- reporter (AID 1101); details: luminescence, 24 h, higher = more signal, called active from +8 up or from −8 down;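 also: HEK293 cells carrying a splicing-competent luciferase reporter gene; test concentration not given here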
[5] = target: Fibroblast growth factor 10 (Homo sapiens) (UniProt O15520); test: FGF10 binders on small-molecule microarrays, primary screen, biochemical, small-molecule microarray, 635 nm fluorescence (AID 1102); details: FGF10 binding, fluorescence 635 nm, higher = more signal
Chain of Fibroblast growth factor 10 (Homo sapiens) (O15520 whole entry, looked up): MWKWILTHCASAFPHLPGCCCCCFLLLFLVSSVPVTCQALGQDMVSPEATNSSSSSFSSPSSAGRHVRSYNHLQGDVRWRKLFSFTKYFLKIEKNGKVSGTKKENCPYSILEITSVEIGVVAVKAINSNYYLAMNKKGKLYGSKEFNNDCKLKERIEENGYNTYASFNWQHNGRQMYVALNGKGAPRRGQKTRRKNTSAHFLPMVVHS

[6] = tested on: glycogen synthase kinase-3 (GSK3A per assay name; protocol says GSK3B); test: GSK3 binders on small-molecule microarrays, primary screen, biochemical, small-molecule microarray, 635 nm fluorescence, GSK3A (AID 1103); details: small-molecule microarray binding, fluorescence 635 nm; higher = more signal; also: the record names both GSK3A and GSK3B
[7] = target: Epidermal growth factor receptor (Homo sapiens) (UniProt P00533); test: EGFR binders on small-molecule microarrays, primary screen, biochemical, small-molecule microarray, 635 nm fluorescence (AID 1104); details: EGFR binding, higher = more signal;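 also: score merges 667 nm emission intensity with spot signal to noise over triplicate slides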
Chain of Epidermal growth factor receptor (Homo sapiens) (P00533 whole entry, looked up): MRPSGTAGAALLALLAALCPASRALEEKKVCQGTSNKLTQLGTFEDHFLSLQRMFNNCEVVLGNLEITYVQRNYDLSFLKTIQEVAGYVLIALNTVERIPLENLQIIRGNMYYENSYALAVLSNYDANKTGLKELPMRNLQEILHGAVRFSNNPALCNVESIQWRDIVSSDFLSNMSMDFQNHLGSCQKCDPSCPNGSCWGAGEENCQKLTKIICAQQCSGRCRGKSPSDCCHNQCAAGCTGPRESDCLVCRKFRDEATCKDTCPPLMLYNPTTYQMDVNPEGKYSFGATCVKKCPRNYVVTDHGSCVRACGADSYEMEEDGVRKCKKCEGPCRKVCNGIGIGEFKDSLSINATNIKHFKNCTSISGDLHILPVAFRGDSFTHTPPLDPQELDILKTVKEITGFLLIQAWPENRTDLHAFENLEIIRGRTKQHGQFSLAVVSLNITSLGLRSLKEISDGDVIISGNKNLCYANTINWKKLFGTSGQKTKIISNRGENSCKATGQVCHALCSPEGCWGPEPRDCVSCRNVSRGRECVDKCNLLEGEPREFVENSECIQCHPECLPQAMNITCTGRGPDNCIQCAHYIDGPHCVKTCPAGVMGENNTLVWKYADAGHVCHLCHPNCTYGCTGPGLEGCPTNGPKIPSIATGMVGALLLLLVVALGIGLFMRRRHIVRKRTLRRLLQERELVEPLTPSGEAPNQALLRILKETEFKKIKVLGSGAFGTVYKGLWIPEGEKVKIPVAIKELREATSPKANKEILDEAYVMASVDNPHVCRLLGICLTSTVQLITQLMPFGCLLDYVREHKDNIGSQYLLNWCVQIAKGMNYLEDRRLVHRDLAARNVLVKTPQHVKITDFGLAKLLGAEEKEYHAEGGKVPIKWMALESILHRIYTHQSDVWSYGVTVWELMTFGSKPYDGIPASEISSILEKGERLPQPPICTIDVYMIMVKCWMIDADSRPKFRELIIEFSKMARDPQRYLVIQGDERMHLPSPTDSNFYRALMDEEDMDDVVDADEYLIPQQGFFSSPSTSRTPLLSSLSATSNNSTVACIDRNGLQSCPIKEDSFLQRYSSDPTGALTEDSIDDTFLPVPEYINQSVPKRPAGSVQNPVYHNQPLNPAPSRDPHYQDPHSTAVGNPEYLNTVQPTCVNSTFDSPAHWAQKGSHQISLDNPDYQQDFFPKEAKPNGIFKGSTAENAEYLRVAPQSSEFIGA

[8] = target: Follistatin-related protein 3 (Homo sapiens) (UniProt O95633); test: FSTL3 binders on small-molecule microarrays, primary screen, biochemical, small-molecule microarray, 635 nm fluorescence (AID 1105); details: FSTL3 binding, higher = more signal;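 also: score merges emission near 667 nm and signal to noise per printed spot across three slides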
Chain of Follistatin-related protein 3 (Homo sapiens) (O95633 whole entry, looked up): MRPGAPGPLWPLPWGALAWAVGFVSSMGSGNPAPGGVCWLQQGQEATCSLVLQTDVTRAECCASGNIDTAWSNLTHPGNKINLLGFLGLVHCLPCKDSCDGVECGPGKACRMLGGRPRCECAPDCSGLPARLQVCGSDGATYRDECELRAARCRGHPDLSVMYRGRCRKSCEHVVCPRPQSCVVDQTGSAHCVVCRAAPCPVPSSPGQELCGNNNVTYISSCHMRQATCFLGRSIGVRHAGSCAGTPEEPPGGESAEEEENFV

[9] = target: Dickkopf-related protein 1 (Homo sapiens) (UniProt O94907); test: DKK1 binders on small-molecule microarrays, primary screen, biochemical, small-molecule microarray, 635 nm fluorescence scan (AID 1106); details: DKK1 binding, higher = more signal;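 also: score merges emission near 667 nm with signal to noise over three replicate slides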
Chain of Dickkopf-related protein 1 (Homo sapiens) (O94907 whole entry, looked up): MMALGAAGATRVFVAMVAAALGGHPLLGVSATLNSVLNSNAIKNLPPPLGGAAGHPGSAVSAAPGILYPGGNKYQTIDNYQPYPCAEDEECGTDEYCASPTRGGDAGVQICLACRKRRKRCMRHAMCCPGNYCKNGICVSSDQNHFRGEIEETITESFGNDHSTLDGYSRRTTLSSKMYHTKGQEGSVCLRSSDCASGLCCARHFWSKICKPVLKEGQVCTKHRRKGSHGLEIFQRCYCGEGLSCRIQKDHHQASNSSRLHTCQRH

[10] = tested on: Inhibin beta A chain (activin A); test: INHBA (activin A) binders on microarrays, primary screen, biochemical, small-molecule microarray, 635 nm fluorescence scan (AID 1107); details: small-molecule microarray binding, higher = more signal;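 also: mouse activin A protein probed at 4.33 µg/mL on printed slides; score merges bound-protein fluorescence near 667 nm with spot signal-to-noise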
[11] = tested on: Human papillomavirus type 1a protein E7 (residues 44-93); test: HPV1a E7 fragment binders on microarrays, primary screen, biochemical, small-molecule microarray, residues 44-93, 635 nm fluorescence (AID 1108); details: small-molecule microarray binding, fluorescence 635 nm; higher = more signal;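 also: E7 fragment applied at 1 µg/mL in TBST for 1 h at 4 C; score combines spot fluorescence with its signal to noise ratio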
[12] = modulators of HCV replicon luciferase signal, primary screen, HCV replication inhibitor project, Huh7 cells, luciferase reporter (AID 1109); details: 48 h, higher = more signal;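 also: huh7 hepatoma cells harbouring a luciferase neomycin HCV replicon reporter; luciferase luminescence as measure of HCV replicon replication; test concentration not given here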
[13] = target: Left-right determination factor 2 (Homo sapiens) (UniProt O00292); test: LEFTY2 binders on small-molecule microarrays, primary screen, biochemical, small-molecule microarray, 635 nm fluorescence scan (AID 1110); details: LEFTY2 binding, higher = more signal
Chain of Left-right determination factor 2 (Homo sapiens) (O00292 whole entry, looked up): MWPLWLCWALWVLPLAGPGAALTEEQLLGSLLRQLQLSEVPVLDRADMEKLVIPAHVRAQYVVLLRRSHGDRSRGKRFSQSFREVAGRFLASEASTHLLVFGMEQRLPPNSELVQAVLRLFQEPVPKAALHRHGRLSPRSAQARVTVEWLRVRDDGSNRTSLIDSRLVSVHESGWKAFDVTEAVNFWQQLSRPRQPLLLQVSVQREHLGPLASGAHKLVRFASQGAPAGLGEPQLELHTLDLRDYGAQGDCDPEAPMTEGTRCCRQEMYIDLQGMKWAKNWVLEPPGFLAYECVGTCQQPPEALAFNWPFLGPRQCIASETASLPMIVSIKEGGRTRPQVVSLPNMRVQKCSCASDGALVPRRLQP

[14] = target: Calmodulin-1 (Homo sapiens) (UniProt P0DP23); test: CALM1 binders on microarrays, EGTA buffer, profiling panel, biochemical, small-molecule microarray, Cy5-labelled CALM1 (AID 1111); details: Cy5-CALM1 binding fluorescence, higher = more signal;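 also: labelled calmodulin applied in Tris saline Tween buffer holding calcium plus EGTA and DTT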
[15] = target: Calmodulin-1 (Homo sapiens) (UniProt P0DP23); test: calcium-bound CALM1 binders on microarrays, profiling panel, artefact control for SMM control-protein annotation, biochemical, small-molecule microarray, Cy5-labelled CALM1, plus calcium (AID 1112); details: Cy5-CALM1 binding fluorescence, higher = more signal;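 also: score merges spot fluorescence with signal to noise from triplicate slides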
[16] = small-molecule microarray binders of probe aWnt5a, primary screen, biochemical, biotinylated probe, 635/667 nm fluorescence (AID 1113); details: higher = more signal;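 also: score merges 667 nm fluorescence intensity with signal-to-noise per printed feature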
[17] = small-molecule microarray binders of probe aShh, primary screen, biochemical, biotinylated probe, 635/667 nm fluorescence (AID 1114); details: higher = more signal;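 also: probe is biotin-labelled aShh protein from a stem cell growth factor screen; measures binding of labelled protein to compounds printed on the slide; score merges feature fluorescence at 667 nm with signal-to-noise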
[18] = small-molecule microarray binders of probe aNog, primary screen, biochemical, biotinylated probe, 635/667 nm fluorescence (AID 1115); details: higher = more signal;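 also: probe is biotinylated aNog protein used at 0.15 µg/mL for 1 h at 4 C; z-score combines 667 nm fluorescence of each spot with its signal to noise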
[19] = target: Torsin-1A-interacting protein 1 (Homo sapiens) (UniProt Q5JTV8); test: LAP1 binders from COS7 cell lysate, primary screen, small-molecule microarray, 635/667 nm fluorescence (AID 1116); details: COS7-hLAP1 lysate binding, 635 nm fluorescence, higher = more signal
Chain of Torsin-1A-interacting protein 1 (Homo sapiens) (Q5JTV8 whole entry, looked up): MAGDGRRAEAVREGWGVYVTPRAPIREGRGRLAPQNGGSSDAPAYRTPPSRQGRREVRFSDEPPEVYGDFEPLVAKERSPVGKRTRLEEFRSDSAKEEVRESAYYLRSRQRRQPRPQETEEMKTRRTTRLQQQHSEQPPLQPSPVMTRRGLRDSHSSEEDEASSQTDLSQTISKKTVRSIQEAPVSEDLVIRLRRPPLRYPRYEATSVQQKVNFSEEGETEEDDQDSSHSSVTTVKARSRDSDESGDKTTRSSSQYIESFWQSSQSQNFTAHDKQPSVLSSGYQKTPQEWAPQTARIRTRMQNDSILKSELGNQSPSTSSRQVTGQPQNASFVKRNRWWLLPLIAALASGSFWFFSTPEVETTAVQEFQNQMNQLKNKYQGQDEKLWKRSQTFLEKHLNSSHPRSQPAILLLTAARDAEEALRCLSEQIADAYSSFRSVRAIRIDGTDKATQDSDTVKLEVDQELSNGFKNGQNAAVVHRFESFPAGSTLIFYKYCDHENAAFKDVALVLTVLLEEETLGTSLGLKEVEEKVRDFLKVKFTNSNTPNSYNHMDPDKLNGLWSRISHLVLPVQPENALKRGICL

[20] = target: Alpha-bungarotoxin (Bungarus multicinctus) (UniProt P60615); test: alpha-bungarotoxin binders on microarray, profiling panel, artefact control for SMM control protein annotation, biochemical, small-molecule microarray, Alexa647 label, 635/667 nm fluorescence (AID 1117); details: alpha-BTX-A647 binding fluorescence, higher = more signal
Chain of Alpha-bungarotoxin (Bungarus multicinctus) (P60615 whole entry, looked up): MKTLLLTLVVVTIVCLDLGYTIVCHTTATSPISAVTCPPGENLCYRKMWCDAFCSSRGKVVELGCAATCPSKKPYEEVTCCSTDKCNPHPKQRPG

| SMILES | composite z-score [1] | composite z-score [2] | composite z-score [3] | z-score [4] | composite z-score [5] | composite z-score [6] | composite z-score [7] | composite z-score [8] | composite z-score [9] | composite z-score [10] | composite z-score [11] | z-score [12] | composite z-score [13] | composite z-score [14] | composite z-score [15] | composite z-score [16] | composite z-score [17] | composite z-score [18] | composite z-score [19] | composite z-score [20] |
| --- | --- | --- | --- | --- | --- | --- | --- | --- | --- | --- | --- | --- | --- | --- | --- | --- | --- | --- | --- | --- |
| C=C(COC)/C(=C/C[C@@H](OC(=O)c1ccncc1)c1cccc(OCCO)c1)c1cc(C(=O)OC)ccc1OC | 0.756 | -0.183 | -0.471 | -0.651 (inactive) | 1.62 | 1.2 | 0.29 | 0.902 | 0.167 | 0.997 | 0.755 | -4.4 | 0.872 | -0.134 | -0.698 | 0.115 | 0.0048 | -0.483 | 0.567 | 0.243 |
| O=C1OCC=C[C@H]2OC34C=CCN(CCN5CCOCC5)C(=O)[C@H]3N(CCCCCO)C(=O)[C@@H]4[C@@H]12 (stereo not given in full) | 1.35 | -0.284 | -0.227 | 0.636 (inactive) | -0.736 | -0.0692 | -0.411 | -0.412 | -0.24 | 0.77 | -1.19 | 0.557 | -0.258 | -0.234 | -0.953 | -0.178 | -0.223 | -0.278 | -0.607 | 0.396 |
| CC(C)CCC[C@@H](C)[C@H]1CC[C@@]2(C)C3=C(CC[C@]12C)[C@@]1(C)CC[C@H](OC(=O)c2ccc(N)cc2)C(C)(C)C1CC3 (stereo not given in full) | 0.347 | -0.285 | -0.761 | -0.925 (inactive) | 0.331 | 0.833 | 0.614 | 0.587 | 1.4 | -0.023 | 0.609 | 0.0533 | 1.2 | -0.137 | -0.674 | -0.0545 | 0.768 | -0.427 | 0.282 | 0.0506 |
| COCC(=C=CC[C@@H](O)c1ccccc1OCCO)C[C@@H](O)c1ccccn1 | 0.378 | -0.0661 | -0.0356 | 0.141 (inactive) | 0.457 | 0.207 | -0.0982 | 0.322 | 0.0514 | 0.639 | 0.968 | -0.979 | 0.289 | -0.153 | -0.514 | -0.124 | -0.0119 | 0.099 | -0.246 | 0.34 |
| CCOC(=O)C1=CC[C@@H](c2ccc(N(CC)CC)cc2)N(S(=O)(=O)c2ccc(C)cc2)[C@H]1c1ccc([N+](=O)[O-])cc1 | 0.468 | 0.592 | 1.33 | -1.26 (inactive) | -0.69 | -1.04 | -1.17 | -0.966 | -1.59 | 1.04 | 1.24 | -0.83 | -1.76 | 0.863 | -0.378 | -0.0472 | -0.0035 | 0.587 | 0.923 | 0.274 |
| COCCCNC(=O)[C@]1(CCS(=O)(=O)c2ccccc2)N=C(c2ccc(OCCCO)cc2)O[C@@H]1c1ccccc1 | 1.86 | 0.126 | 0.937 | -0.594 (inactive) | 1.01 | 1.01 | 0.304 | 0.485 | 0.0266 | 0.455 | 1.11 | -0.995 | 0.494 | 1.62 | 0.214 | 0.0179 | -0.161 | -0.315 | 1.8 | 1.5 |
| Cc1ccc(-c2cccc(=O)o2)cc1 | -0.466 | 0.0694 | -0.0115 | 0.613 (inactive) | -0.1 | -0.39 | 0.115 | 0.483 | 0.184 | 1.35 | -1.01 | 0.488 | 0.418 | -1.18 | -0.802 | -0.145 | -0.138 | 0.11 | -0.101 | -0.391 |
| O=C(NCc1ccccc1)[C@]1(Cc2ccccc2)N=C(c2ccc(OCCCO)cc2)O[C@@H]1c1ccccc1 | -0.0602 | 0.857 | 0.75 | -0.0706 (inactive) | 0.154 | 0.789 | 0.178 | -0.11 | -0.565 | 0.672 | 1.4 | -2.58 | -0.126 | 2.01 | 1.1 | -0.13 | -0.305 | 0.044 | 0.652 | 0.351 |
| [N-]=[N+]=NCc1ccccc1C[C@]1(C(=O)NCCN2CCOCC2)COC(c2ccc(OCCCO)cc2)=N1 | 1.49 | 0.297 | 0.853 | -0.995 (inactive) | 0.396 | 0.966 | -0.553 | 0.101 | -0.36 | 0.978 | 1.44 | -1.79 | -0.389 | 0.74 | -0.096 | 0.0479 | -0.0119 | -0.509 | 0.555 | -0.0034 |
| C/C=C/[C@@H](CCn1cc([C@H](O)c2ccccc2)nn1)[Si](C)(C)c1ccc(OC)cc1 | 1.53 | -0.414 | 0.476 | -0.406 (inactive) | -0.71 | -0.507 | -0.849 | -0.748 | -0.0219 | 0.0838 | 0.434 | -2.6 | -1.32 | -1.34 | -1.35 | -0.012 | 0.0639 | -0.738 | 0.834 | 0.478 |
| C[C@]12C(=O)N(CCCO)[C@@H]3C(=O)N(c4ccc(Cl)cc4)CC=CC31O[C@@H]1/C=C\CCCOC(=O)C12 (stereo not given in full) | 1.83 | -0.275 | 0.62 | 0.158 (inactive) | -0.747 | -1.07 | -0.887 | -0.538 | -1.01 | 0.232 | -0.202 | -0.513 | -1.31 | -0.887 | -0.203 | -0.202 | -0.0904 | 0.309 | 2.33 | -0.777 |

Source: PubChem BioAssay
